Compound activity as filed in PubChem BioAssay.
CYP2C9 act: human CYP2C9 activators, primary screen, biochemical, luminescence; Cytochrome P450 2C9 (Homo sapiens), P11712; recombinant CYP2C9, luciferin-H conversion; hits give high values; factor 1 = untreated enzyme, 0 = blocked; activation factor at 5 µM; 96,000 tested, 1.4% active; AID 1024, 2008;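 active means activation factor of 2 or more for CYP2C9 at a 5 µM dose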;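 further: 0 = sulfaphenazole-blocked wells and 1 = vehicle-only wells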
Target sequence (P11712 whole entry, looked up): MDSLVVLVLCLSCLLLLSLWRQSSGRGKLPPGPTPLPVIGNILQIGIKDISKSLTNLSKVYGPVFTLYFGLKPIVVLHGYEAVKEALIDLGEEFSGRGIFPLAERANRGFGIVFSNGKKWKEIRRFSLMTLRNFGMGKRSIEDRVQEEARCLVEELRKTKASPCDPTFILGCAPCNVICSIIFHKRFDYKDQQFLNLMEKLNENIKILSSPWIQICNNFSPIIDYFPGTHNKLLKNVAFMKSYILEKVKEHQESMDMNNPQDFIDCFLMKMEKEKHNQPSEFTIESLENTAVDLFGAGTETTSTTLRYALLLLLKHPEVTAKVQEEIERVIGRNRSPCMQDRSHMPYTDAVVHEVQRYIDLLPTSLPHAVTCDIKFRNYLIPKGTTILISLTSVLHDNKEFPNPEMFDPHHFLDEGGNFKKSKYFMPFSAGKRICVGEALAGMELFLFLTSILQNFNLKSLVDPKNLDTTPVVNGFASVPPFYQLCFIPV
CYP2C19 inh: blockers of cytochrome P450 2C19 activity – biochemical, luminescence, ADME assay, primary screen; P33261; CYP2C19 Supersomes, luciferin-H EGE luminescence, 30 min; inhibition, % at 5 µM; 96,000 tested, 21% active; AID 778, 2007;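 active means CYP2C19 inhibition above a set limit at 5 µM in the primary screen, cut at about 50% in these data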;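 further: plate controls were negative control wells for no effect and 2.5 mM tranylcypromine positive control for full effect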
PostGolgi ctrl: growth inhibition of yeast control strain, primary screen, counter-screen for post-Golgi transport modulator project; efflux-deficient yeast background strain, growth absorbance A615, 16 h; inhibition, % at 10 µM; 98,000 tested, 5% active
PostGolgi yeast: phenotypic screen on post-Golgi transport, primary screen. inhibition, % at 10 µM. 98,000 tested, 0.9% active. post-Golgi transport phenotypic cell assay. AID 739, 2007;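 further: yeast cells grown in 1536-well plates; yeast grown about 18 h at 30C before absorbance read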
CYP2C19 activ: human CYP2C19 activators, primary screen, biochemical, luminescence; Cytochrome P450 2C19 (Homo sapiens), P33261; recombinant CYP2C19, luciferin-H EGE luminescence; hits give high values; 0 = fully inhibited enzyme, 1 = untreated enzyme; activation factor at 5 µM; 96,000 tested, under 10 active; AID 1025, 2008;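 active means activation factor of at least 2 at 5 µM in the primary screen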;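 further: 0 = wells with 2.5 mM tranylcypromine and 1 = vehicle-only wells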
CYP2C9 inhib: blockers of cytochrome P450 2C9 activity – biochemical, luminescence, ADME assay, primary screen; P11712; CYP2C9 Supersomes, luciferin-H conversion; inhibition, % at 5 µM; 96,000 tested, 20% active; AID 777, 2007;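 active means blocking of liver enzyme CYP2C9 beyond about 50% at 5 µM, limit read from the data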
* marks the source's active call; other numbers are inactive results. Shown are actives, neighbours in structure and some others; about 32% of the full set was active somewhere. Unless noted, no stated cut-off is given here; in the data, active means inhibition above about 30%; inactive means the rest.

Screening CCCCn1c(SCC(=O)N2CC(C)CC(C)C2)nc2cc(S(N)(=O)=O)ccc21 (configuration not stated) returned CYP2C9 act 0.9, CYP2C19 inh -3, PostGolgi ctrl -7, PostGolgi yeast -7, CYP2C19 activ 1 and CYP2C9 inhib 12.
For O=C(CC1NCCNC1=O)OCc1ccccc1 (configuration not stated) the results were CYP2C9 act 1.1, CYP2C19 inh -9, PostGolgi ctrl 4, PostGolgi yeast -6, CYP2C19 activ 1.1 and CYP2C9 inhib -13.
Screening O=C(Nc1ccc(F)cc1)C1CCCN(S(=O)(=O)c2cccc3cccnc23)C1 (configuration not stated) returned CYP2C9 act 1.7, CYP2C19 inh 68*, PostGolgi ctrl 9, PostGolgi yeast -11, CYP2C19 activ 0.3 and CYP2C9 inhib -74.
For CCOC(=O)c1ccccc1NC(=O)CSc1nc2ccccc2n1CC(=O)N1CCCC1 the results were CYP2C9 act 0.1, CYP2C19 inh 82*, PostGolgi ctrl 3, PostGolgi yeast 2, CYP2C19 activ 0.2 and CYP2C9 inhib 87*.
`COc1cc(C(=O)OCCN2CCOCC2)cc(OC)c1OC` gave CYP2C9 act 1, CYP2C19 inh 9, PostGolgi ctrl 8, PostGolgi yeast 3, CYP2C19 activ 0.9 and CYP2C9 inhib 0.
O=C(Nc1cccc(Cn2cccn2)c1)c1cc2c(s1)CCCC2 was read as CYP2C9 act 1.9, CYP2C19 inh 54*, PostGolgi ctrl -1, PostGolgi yeast -11, CYP2C19 activ 0.5 and CYP2C9 inhib -95.
`CC(OC(=O)c1cc2sccc2n1C)C(=O)NCc1ccc2c(c1)OCO2` (configuration not stated) gave CYP2C9 act 0.2, CYP2C19 inh 32, PostGolgi ctrl -4, PostGolgi yeast -3, CYP2C19 activ 0.7 and CYP2C9 inhib 82*.
Screening Cc1ccc(NC(=O)c2cc(S(=O)(=O)c3ccccc3)ccc2Cl)cc1 returned CYP2C9 act 0.3, CYP2C19 inh 36, PostGolgi ctrl 16, PostGolgi yeast -4, CYP2C19 activ 0.6 and CYP2C9 inhib 73*.
`Cc1occc1-c1nnc(SCC(=O)Nc2nc3ccccc3s2)o1` gave CYP2C9 act 0.2, CYP2C19 inh 79*, PostGolgi ctrl -5, PostGolgi yeast 0, CYP2C19 activ 0.2 and CYP2C9 inhib 75*.
Screening COc1ccc(C(=O)CSc2nnc(-c3cnccn3)n2Cc2ccco2)cc1 returned CYP2C9 act 0.5, CYP2C19 inh 40, PostGolgi ctrl 21, PostGolgi yeast 5, CYP2C19 activ 0.6 and CYP2C9 inhib 54*.
CC(C)Cc1nnc(NC(=O)CSc2nc(=O)cc(N)n2-c2ccccc2)s1 was read as CYP2C9 act 0.9, CYP2C19 inh 3, PostGolgi ctrl -1, PostGolgi yeast 3, CYP2C19 activ 1 and CYP2C9 inhib 12.
O=S(=O)(Nc1ccc(-n2cccc2)cc1)c1ccc(Cl)cc1Cl was read as CYP2C9 act 0, CYP2C19 inh 100*, PostGolgi ctrl 67*, PostGolgi yeast -4, CYP2C19 activ 0 and CYP2C9 inhib 100*.
Screening CC1=Nc2cccc3cccc(c23)N1 returned CYP2C9 act 1, CYP2C19 inh 1, PostGolgi ctrl 3, PostGolgi yeast -4, CYP2C19 activ 1 and CYP2C9 inhib 4.
`COc1cccc(C(=O)N2CCN(S(C)(=O)=O)CC2)c1` gave CYP2C9 act 0.9, CYP2C19 inh 28, PostGolgi ctrl 10, PostGolgi yeast 0, CYP2C19 activ 0.7 and CYP2C9 inhib 9.
Cc1ccc(S(=O)(=O)N(C)c2ccccc2)cc1 was read as CYP2C9 act 1.6, CYP2C19 inh 94*, PostGolgi ctrl 1, PostGolgi yeast -3, CYP2C19 activ 0.1 and CYP2C9 inhib -65.
Screening O=C(Cn1nc(-c2ccc(Cl)cc2)ccc1=O)NCCCN1CCN(Cc2ccccc2)CC1 returned CYP2C9 act 1, CYP2C19 inh -6, PostGolgi ctrl -4, PostGolgi yeast 0, CYP2C19 activ 1.1 and CYP2C9 inhib 4.
Screening CCc1nc(-c2ccccc2O)n(-c2ccccc2)n1 returned CYP2C9 act 0.8, CYP2C19 inh 74*, PostGolgi ctrl 11, PostGolgi yeast 9, CYP2C19 activ 0.3 and CYP2C9 inhib 18.
